The record followed here is PubChem BioAssay (NCATS).

Structures are written as SMILES. Records with an inconclusive call do not appear. Active and inactive are the calls of the source. Unless noted, calls come from the whole dose curve; as a rule, active = well fitted curve in the direction sought with a large enough effect; inconclusive = small, poorly fitted or top-dose-only effect, or another doubt; inactive = no such curve, though single readings can be large; an effect the other way counts as inactive or inconclusive.

Test [1] addresses Alpha-galactosidase (Coffea arabica) (UniProt Q42656). Kind of test: Counterscreen for Glucocerebrosidase Inhibitors: qHTS Assay for Coffee Bean alpha-Galactosidase at pH 4.5 (AID 957). Note: series mostly up to about 77 µM. The essentials: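 Fluorogenic qHTS at pH 4.5 (citrate buffer with Tween-20): 2 nM enzyme, 80 uM 4-MU-alpha-galactoside substrate, compound titrated 0.7 nM to 77 uM, 20 min room temperature. Glycine/NaOH stop; 4-MU read Ex 365/Em 440; Hill-equation AC50 against no-enzyme and enzyme controls.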
On the technique in general: The purpose of a counterscreen is to sort out artefacts and off-target activity.

Test [2] shares this target. The test is described as follows: Counterscreen for Glucocerebrosidase Inhibitors: qHTS Assay for Coffee Bean alpha-Galactosidase at pH 5.9 (AID 998). The essentials:
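Enzyme 2 nM + cpd (0.7 nM–77 uM titration) + 4-MU-alpha-Gal 80 uM, pH 5.9 citrate/Tween-20, RT 20 min, NaOH/glycine stop pH 10, fluor 365/440. Normalized to no-enzyme and full-activity controls; Hill-fit AC50.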

The nature of test [3]: Validation screen for inhibitors of Lassa infection (AID 463096; calls by dose curve; note: potency is the fitted concentration of half-maximal effect).
Test [4] can be described thus: Inducers of the Endoplasmic Reticulum Stress Response (ERSR) in human glioma: Validation (AID 504836). The essentials:
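Stably transfected U87-MG glioma cells carrying a GRP78-based luciferase sensor; 16 h compound incubation. Luminescence end-point read 10 min after Bright-Glo addition at room temperature.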

The nature of test [5]: qHTS for Inhibitors of the Functional Ribonucleoprotein Complex (vRNP) of Lassa (LASV) Arenavirus: LASV Primary Screen - GLuc reporter signal (AID 1347082; calls by dose curve; tested in HEK293 reporter line; note: series mostly up to about 57 µM; nearly all actives have a fitted effect of over 60% in size). Background: Quantitative high-throughput screening tests each substance at several concentrations.
A short description of test [6]: qHTS for Inhibitors of the Functional Ribonucleoprotein Complex (vRNP) of Lassa (LASV) Arenavirus: Viability assay - alamar blue signal for LASV Primary Screen (AID 1347083; calls by dose curve; tested in HEK293 reporter line; note: series mostly up to about 57 µM; nearly all actives have a fitted effect of over 80% in size).
The nature of test [7]: qHTS for Inhibitors of the Functional Ribonucleoprotein Complex (vRNP) of Lymphocytic Choriomeningitis Arenaviruses (LCMV): Viability assay - alamar blue signal for LCMV Primary Screen (AID 1347085; calls by dose curve; tested in HEK293 reporter line; note: series mostly up to about 57 µM; nearly all actives have a fitted effect of over 80% in size).
For test [8], the target named is Nucleoprotein (Lymphocytic choriomeningitis virus (strain Armstrong)) (UniProt P09992). The test is described as follows: qHTS for Inhibitors of the Functional Ribonucleoprotein Complex (vRNP) of Lymphocytic Choriomeningitis Arenaviruses (LCMV): LCMV Primary Screen - GLuc reporter signal (AID 1347086; calls by dose curve; note: series mostly up to about 57 µM; nearly all actives have a fitted effect of over 70% in size).
Chain of Nucleoprotein (Lymphocytic choriomeningitis virus (strain Armstrong)) (P09992 whole entry, looked up): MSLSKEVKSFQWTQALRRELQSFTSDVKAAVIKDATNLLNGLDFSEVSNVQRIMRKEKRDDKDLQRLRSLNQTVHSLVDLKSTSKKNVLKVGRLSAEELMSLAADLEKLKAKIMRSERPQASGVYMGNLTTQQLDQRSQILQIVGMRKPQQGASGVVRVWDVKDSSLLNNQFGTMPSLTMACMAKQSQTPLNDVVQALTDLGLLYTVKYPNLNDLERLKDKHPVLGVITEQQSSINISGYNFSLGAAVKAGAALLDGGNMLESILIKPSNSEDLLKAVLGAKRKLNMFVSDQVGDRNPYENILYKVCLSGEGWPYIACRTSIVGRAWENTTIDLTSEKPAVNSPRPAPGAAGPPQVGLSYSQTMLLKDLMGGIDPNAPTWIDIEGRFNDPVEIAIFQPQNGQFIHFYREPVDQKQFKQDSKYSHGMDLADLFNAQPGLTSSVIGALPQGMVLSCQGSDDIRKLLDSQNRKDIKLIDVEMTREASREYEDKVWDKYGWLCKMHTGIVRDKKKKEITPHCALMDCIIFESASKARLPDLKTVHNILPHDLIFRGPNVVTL

Chain of Alpha-galactosidase (Coffea arabica) (Q42656 whole entry, looked up): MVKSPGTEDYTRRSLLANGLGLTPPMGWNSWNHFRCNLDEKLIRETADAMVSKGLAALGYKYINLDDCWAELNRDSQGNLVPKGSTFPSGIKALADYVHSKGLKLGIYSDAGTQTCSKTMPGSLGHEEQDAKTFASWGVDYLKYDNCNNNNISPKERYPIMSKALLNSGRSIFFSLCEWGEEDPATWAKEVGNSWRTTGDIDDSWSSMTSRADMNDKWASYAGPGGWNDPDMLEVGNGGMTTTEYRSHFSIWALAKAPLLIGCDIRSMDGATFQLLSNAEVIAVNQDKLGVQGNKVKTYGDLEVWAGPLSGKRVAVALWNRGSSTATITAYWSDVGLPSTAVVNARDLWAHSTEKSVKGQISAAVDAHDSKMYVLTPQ

For the compound `CNc1cc(NS(=O)(=O)c2ccc(N)cc2)nc(NC)n1`, the result in test [1], in test [2] and in test [4] was inactive. Moreover, the Potency result in test [3], in test [5], in test [6], in test [7] and in test [8] was “inactive” in each case.
For the compound `C[C@H](O)C(=O)C1=Nc2c(nc(N)[nH]c2=O)NC1`, the outcome in test [1], in test [2] and in test [4] was inactive. Further, the Potency entry in test [3], in test [5], in test [6], in test [7] and in test [8] was “inactive” throughout.
With `O=C(O)c1cc(=O)c2ccccc2[nH]1`, the compound was called inactive in test [1], in test [2] and in test [4]. Also, the Potency result in test [3], in test [5], in test [6], in test [7] and in test [8] was “inactive” in each case.
For the compound `CCCn1c(=O)c2[nH]c(-c3ccc(S(=O)(=O)O)cc3)nc2n(CCC)c1=O`, the call in test [1], in test [2] and in test [4] was inactive. In addition, the Potency entry in test [3], in test [5], in test [6], in test [7] and in test [8] was “inactive” each time.
With `N#C/C(=C\c1ccc(O)c(O)c1)C(=O)Nc1ccccc1`, the call in test [1], in test [2] and in test [4] was inactive. The Potency result in test [3], in test [5], in test [6], in test [7] and in test [8] was “inactive” throughout.
For the compound `CCCN(CC1CC1)c1nc(C)nc(Nc2c(Cl)cc(Cl)cc2Cl)c1Cl`, the compound was called inactive in test [1], in test [2] and in test [4]. In addition, the Potency entry in test [3], in test [5], in test [6], in test [7] and in test [8] was “inactive” each time.
As to `O=C1CCC(c2ccc(-n3ccnc3)cc2)=NN1`, the result in test [1], in test [2] and in test [4] was inactive. The Potency result in test [3], in test [5], in test [6], in test [7] and in test [8] was “inactive” in each case.
On to `O=C(OCCN1CCOCC1)C1(c2ccccc2)CCCCC1`, for which the call in test [1], in test [2] and in test [4] was inactive. For the same compound, the Potency entry in test [3], in test [5], in test [6], in test [7] and in test [8] was “inactive” each time.
On to `Oc1ccc(Cn2cc[nH]c2=S)cc1`, for which the call in test [1], in test [2] and in test [4] was inactive. Moreover, the Potency result in test [3], in test [5], in test [6], in test [7] and in test [8] was “inactive” in each case.
Take `COc1ccccc1N1CCN(CCN2C(=O)CC3(CCCC3)CC2=O)CC1`: the compound was classed as inactive in test [1], in test [2] and in test [4]. The Potency entry in test [3], in test [5], in test [6], in test [7] and in test [8] was “inactive” in each case.
In the case of `O=c1ccc2c(OCCCCc3ccccc3)c3ccoc3cc2o1`, the compound was classed as inactive in test [1], in test [2] and in test [4]. The Potency result in test [3], in test [5], in test [6], in test [7] and in test [8] was “inactive” each time.
For the compound `CC(=O)N[C@@H](Cc1c[nH]c2ccccc12)C(=O)OCc1cc(C(F)(F)F)cc(C(F)(F)F)c1`, the compound was called inactive in test [1], in test [2] and in test [4]. Moreover, the Potency entry in test [3], in test [5], in test [6], in test [7] and in test [8] was “inactive” throughout.
For the compound `O=C(N[C@@H](Cc1ccccc1)C(=O)CCl)OCc1ccccc1`, the call in test [1], in test [2] and in test [4] was inactive. The Potency in test [3] is 6.31 µM (active). The Potency entry in test [5], in test [6], in test [7] and in test [8] was “inactive” in each case.
Consider `CC(C)(C=O)Cc1cc(C(C)(C)C)c(O)c(C(C)(C)C)c1`, for which the call in test [1], in test [2] and in test [4] was inactive. Also, the Potency entry in test [3], in test [5], in test [6], in test [7] and in test [8] was “inactive” throughout.
On to `N[C@H](C(=O)O)[C@H](O)C(=O)O`, for which the compound was called inactive in test [1], in test [2] and in test [4]. Besides, the Potency entry in test [3], in test [5], in test [6], in test [7] and in test [8] was “inactive” each time.
As to `c1ccc2nc(C3=NCCN3)ccc2c1`, the result in test [1], in test [2] and in test [4] was inactive. The Potency result in test [3], in test [5], in test [6], in test [7] and in test [8] was “inactive” in each case.
In the case of `COc1ccc2c(c1)c(CC(=O)O)c(C)n2Cc1ccc(Cl)cc1`, the compound was called inactive in test [1], in test [2] and in test [4]. Moreover, the Potency entry in test [3], in test [5], in test [6], in test [7] and in test [8] was “inactive” in each case.
As for `CCCCCCC/C=C\CCCCCCCCC(=O)O`, the outcome in test [1], in test [2] and in test [4] was inactive. Besides, the Potency entry in test [3], in test [5], in test [6], in test [7] and in test [8] was “inactive” each time.
As to `CN[C@H](CC(=O)O)C(=O)O`, the outcome in test [1], in test [2] and in test [4] was inactive. Moreover, the Potency entry in test [3], in test [5], in test [6], in test [7] and in test [8] was “inactive” throughout.
As to `CC(C)NC[C@H](O)COc1ccc(CC(N)=O)cc1`, the compound was classed as inactive in test [1], in test [2] and in test [4]. The Potency entry in test [3], in test [5], in test [6], in test [7] and in test [8] was “inactive” each time.
For `O=[N+]([O-])c1cccc2c(Br)[nH]nc12`, the result in test [1], in test [2] and in test [4] was inactive. In addition, the Potency entry in test [3], in test [5], in test [6], in test [7] and in test [8] was “inactive” in each case.
For `O=C(O)c1cccnc1C(=O)O`, the compound was called inactive in test [1], in test [2] and in test [4]. The Potency result in test [3], in test [5], in test [6], in test [7] and in test [8] was “inactive” each time.
In the case of `Cn1c(=O)c2[nH]c(-c3ccccc3)nc2n(C)c1=O`, the outcome in test [1], in test [2] and in test [4] was inactive. For the same compound, the Potency entry in test [3], in test [5], in test [6], in test [7] and in test [8] was “inactive” each time.
